Bioassay records (PubChem)
Hits are enriched below; roughly 28% of the tested compounds scored in any of these assays.
CYP2C9 inhib = blocks human cytochrome P450 2C9; CYP2C9 Supersomes, luciferin-H conversion, luminescence; inhibition, % at 5 µM; P11712; 96,000 tested, 20% active;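 active = blocking of liver enzyme CYP2C9 beyond about 50% at 5 µM, limit read from the data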
Target sequence (P11712 whole entry, looked up): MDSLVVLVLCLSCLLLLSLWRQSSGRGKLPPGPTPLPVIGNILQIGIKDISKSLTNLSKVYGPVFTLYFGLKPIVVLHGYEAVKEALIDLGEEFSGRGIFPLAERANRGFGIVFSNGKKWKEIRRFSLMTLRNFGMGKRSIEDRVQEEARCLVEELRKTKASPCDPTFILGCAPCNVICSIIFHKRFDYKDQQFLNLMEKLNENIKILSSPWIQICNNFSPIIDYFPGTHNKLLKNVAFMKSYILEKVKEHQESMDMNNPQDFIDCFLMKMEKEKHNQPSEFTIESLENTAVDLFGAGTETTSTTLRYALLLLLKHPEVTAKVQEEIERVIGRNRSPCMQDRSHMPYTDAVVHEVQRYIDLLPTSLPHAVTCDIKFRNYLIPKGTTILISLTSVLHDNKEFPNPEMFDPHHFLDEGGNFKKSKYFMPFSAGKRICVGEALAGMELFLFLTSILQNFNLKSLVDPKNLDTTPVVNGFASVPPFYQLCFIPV
CYP2C19 inhib = human CYP2C19 inhibition. P33261. CYP2C19 Supersomes, luciferin-H EGE luminescence, 30 min. inhibition, % at 5 µM. 96,000 tested, 21% active. AID 778;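 active = CYP2C19 inhibition above a set limit at 5 µM in the primary screen, cut at about 50% in these data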;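 note: plate controls were negative control wells for no effect and 2.5 mM tranylcypromine positive control for full effect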
CYP2C19 act = increases human CYP2C19 enzyme activity; 96,000 tested, under 10 active; recombinant CYP2C19, luciferin-H EGE luminescence; hits give high values; 0 = fully inhibited enzyme, 1 = untreated enzyme; P33261; activation factor at 5 µM;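 active = activation factor of at least 2 at 5 µM in the primary screen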;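 note: 0 = wells with 2.5 mM tranylcypromine and 1 = vehicle-only wells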
hDAT+cocaine = human DAT dopamine uptake with cocaine, either direction | Q01959 | LLC-PK1 hDAT cells, [14C]-dopamine uptake with cocaine IC80; actives deviate in either direction | B-score at 10 µM | 110,000 tested, 1.3% active;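 active = Z score or B-score, a plate-position-corrected score, falls beyond the plate's 99.7% confidence bounds, in either direction; inactive = both scores lie inside the 99.7% bounds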;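 note: scored against the spread of the other compound wells on the same plate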
D1 mod = allosterically modulates the human D1 dopamine receptor; B-score at 10 µM; 58,000 tested, 5.9% active; HEK293 D1, CRE-luciferase, dopamine EC30 potentiation; actives deviate in either direction;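 active = luminescence count or its row- and column-corrected plate score outside the 99.7% band of the plate's sample wells, on either side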
CYP2C9 activ = increases human cytochrome P450 2C9 activity | activation factor at 5 µM | P11712 | recombinant CYP2C9, luciferin-H conversion, luminescence; hits give high values; factor 1 = untreated enzyme, 0 = blocked | AID 1024 | 96,000 tested, 1.4% active;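 active = activation factor of 2 or more for CYP2C9 at a 5 µM dose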;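 note: 0 = sulfaphenazole-blocked wells and 1 = vehicle-only wells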
An asterisk follows results filed as active; . = not tested or not shown.

SMILES	CYP2C9 inhib	CYP2C19 inhib	CYP2C19 act	hDAT+cocaine	D1 mod	CYP2C9 activ
c1ccc(CCSc2nccn2-c2ccccc2)cc1	54*	61*	0.4	1.1	.	0.5
O=Cc1ccc(N2CCCCCC2)cc1	30	89*	0.1	-0.0062	.	0.7
CC[C@@H](C)[C@H](NC(=O)C1CCN(C(=O)[C@@H](NS(=O)(=O)c2ccc(C)cc2)C(C)C)CC1)C(=O)O	-1	16	0.8	-0.0068	0.11	1
Cc1ccc2[nH]c3c(NCCN4CCOCC4)ncnc3c2c1	4	9	0.9	0.32	0.99	1
CCCC/C(O)=N\S(=O)(=O)c1ccc(N=NN(C)C)cc1	.	.	.	-0.34	.	.
COc1ccccc1Nc1nnc(SCC(=O)c2cc(C)n(CC3CCCO3)c2C)s1 (stereo not drawn)	26	48	0.5	1.3	.	0.7
O=C1CCNc2cc3ccccc3cc21	24	52*	0.5	0.081	1.3	0.8
COc1cccc(NC(=O)CSc2nnc(-c3ccoc3C)n2-c2ccccc2)c1	59*	33	0.7	-0.069	.	0.4
CCCCCOCC1CC(C/C(C)=N/Nc2nc(-c3ccccc3)cs2)C(=O)O1 (stereo not drawn)	37	28	0.7	1.2	.	0.6
COC(=O)C(C)N(C(=O)c1cccc2ccccc12)c1c(C)cccc1C (stereo not drawn)	36	26	0.7	-0.84	.	0.6
CCOC(=O)C(C)Sc1nc(-c2ccc(OC)cc2)nc2c1c(=O)n(C)c(=O)n2C (stereo not drawn)	11	7	0.9	.	-1.9	0.9
Cc1ccccc1CSCC(=O)c1c(N)n(CC(C)C)c(=O)n(C)c1=O	14	30	0.7	-0.38	.	0.9
CC[C@H](C)[C@@H]1NC(=O)c2cc([N+](=O)[O-])cc(F)c2OCC[C@@H](C(N)=O)NC(=O)[C@H](CCCCN)NC1=O	.	.	.	0.023	.	.
CCCCCn1c(=NC(C)=O)c(C#N)cc2c(=O)n3cccc(C)c3nc21	.	.	.	.	0.81	.
C=CCn1c(SCCN2C(=O)c3ccccc3C2=O)nc2scc(-c3ccccc3)c2c1=O	5	5	0.9	.	.	0.9
O=P(Cc1ccccn1)(c1ccccc1)c1ccccc1	6	-4	1	-1.1	.	0.9
CCC(=O)NC(=S)Nc1ccccc1OC	14	39	0.6	0.72	.	0.9
CN(C)S(=O)(=O)c1cccc(-c2nnc(-c3ccccc3)o2)c1	92*	48	0.5	0.41	.	0.1
COC(=O)c1nn(-c2ccccc2)ccc1=O	5	5	0.9	-1.6	.	1
O=C(COC(=O)c1cccs1)NCCN1C(=O)CSC1=O	-32	63*	0.4	-0.64	-0.66	1.3
N#C/C(C(N)=O)=C1/CCc2ccccc2N1	-11	-14	1.1	0.019	.	1.1
CCOc1ccccc1NC(=O)Cn1nnc(C(=O)Nc2ccc(C)cc2)c1N	36	14	0.9	-1.4	-5.3*	0.6
CCOc1ccccc1NC(=O)CSc1nnc(-c2cnccn2)n1CC	45	88*	0.1	0.75	.	0.5
COc1ccc(Cl)cc1C(=O)N(Cc1nc(-c2cccc(C)c2)no1)C(C)C	30	88*	0.1	-1.8	-0.52	0.7
Cn1ccnc1SCC(=O)Nc1ccccc1	.	.	.	-0.81	.	.
SMILES	CYP2C9 inhib	CYP2C19 inhib	CYP2C19 act	hDAT+cocaine	D1 mod	CYP2C9 activ
CCn1c(SCC(=O)c2ccc3c(c2)OCCO3)nnc1-c1ccco1	39	96*	0	-0.68	-0.33	0.6
O=c1[nH]ncc2c3ccccc3n(Cc3ccc(F)cc3)c12	72*	46	0.5	-1.1	.	0.3
CCN(CC)c1nc2ccccc2nc1-n1nc(C)cc1C	39	48	0.5	-0.45	.	0.6
CCOC(=O)C1CCCCN1Cc1ccc(F)c(Br)c1 (stereo not drawn)	46	82*	0.2	-0.15	-0.028	0.5
CN(C(=O)c1cccs1)c1ccccc1C(=O)O	-16	-15	1.2	0.64	-1.4	1.2
NC(=O)C1CCCNC1 (stereo not drawn)	.	.	.	-0.63	0.69	.
